From PubChem
Rows were chosen to be rich in hits. Some 3.2% of all compounds tested hit in one or more screens of this group.
CBFb-RUNX1 inh: qHTS Assay for Compounds Blocking the Interaction Between CBF-beta and RUNX1 for the Treatment of Acute Myeloid Leukemia; Runt-related transcription factor 1 (Homo sapiens) + Core-binding factor subunit beta …; AlphaScreen CBFb-His/RUNX1-biotin binding, biochemical; Potency, µM (titrated, usually from 59.8 µM), for inactives: top-dose activity, negative = inhibition, most hits filed as inhibitors; 230,000 tested, under 10 active; AID 1477, 2009; also: % of control where 0% means no effect
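Bead-based AlphaScreen assay; binding partners His-tagged CBF-beta and biotinylated RUNX1 at 30 nM each. Compound exposure 15 min after a 20-min protein preincubation; bead step 90 min; all steps at room temperature.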
Tau ThT inhib: qHTS for Inhibitors of Tau Fibril Formation, Thioflavin T Binding. Microtubule-associated protein tau (Homo sapiens), P10636. recombinant tau K18 P301L, heparin-induced fibrillization, ThT fluorescence. Potency, µM (highest dose often 57.4 µM), for the others: top-dose activity, negative = inhibition, usual class: inhibitors. hit rate 2.1% among 270,000; also: potency is read from the fitted curve at half-maximal effect; % is scaled to controls: 0 for no effect and ±100 for the full control effect; nearly all actives have a fitted effect of over 55% in size
Target sequence (P10636 561-689 P618L limits assumed): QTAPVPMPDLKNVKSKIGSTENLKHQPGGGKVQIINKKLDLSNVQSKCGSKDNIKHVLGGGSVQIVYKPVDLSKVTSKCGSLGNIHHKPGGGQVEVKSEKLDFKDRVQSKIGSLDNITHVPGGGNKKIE
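In this qHTS, human K18 P301L tau is incubated with compound and heparin for 6 hr at 37 C, and Thioflavin T fluorescence then reports fibril load.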
Tau fibril FP: qHTS for Inhibitors of Tau Fibril Formation, Fluorescence Polarization. K18 P301L tau heparin fibrillization, Alexa594 FP, 6 h. Potency, µM (doses to about 57.7 µM), for the others: at the top dose activity, negative = inhibition, most hits filed as inhibitors. hit rate 0.39% among 280,000; also: potency is read from the fitted curve at half-maximal effect; % is scaled to controls: 0 for no effect and ±100 for the full control effect; nearly all actives have a fitted effect of over 55% in size
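FP of Alexa 594-tau after heparin (20 uM) induction. Substrate: human K18 P301L, 15 uM unlabeled, 0.24 uM labeled. Buffer 100 mM sodium acetate pH 7. 6 hr, 37 C.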
Tau fluor counter: Counterscreen qHTS for Inhibitors of Tau Fibril Formation, Fluorescence Polarization; tau K18 P301L (four-repeat tau fragment) Alexa594 fluorescence, heparin fibrillization; Potency, µM (series often up to 57.7 µM), without a hit: top-dose activity change, negative = decrease; hit rate 0.93% among 280,000; AID 1463, 2008; also: potency is read from the fitted curve at half-maximal effect; % is scaled to controls: 0 for no effect and ±100 for the full control effect; nearly all actives have a fitted effect of over 55% in size
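Human K18 P301L tau (15 uM unlabeled plus 0.24 uM Alexa 594-labeled, final) in 100 mM sodium acetate pH 7 was mixed with compound and 20 uM heparin and incubated 6 hr at 37 C.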
Lamin A splicing: qHTS Assay for Modulators of Lamin A Splicing; HeLa LMNA splicing GFP/RFP minigene ratio, 48 h; hit rate 0.01% among 200,000; Potency, µM (highest dose often 46.1 µM), for the others: top-dose ratio change, negative = inhibition, hits mostly inhibitors; AID 1487, 2009; active = well fitted inhibition curve with a large enough effect in the signal ratio, with a control signal flat, not every such curve was filed as active; inconclusive = small, poorly fitted or top-dose-only effect, or effect the other way, or a change in a side signal; the % refers to the signal ratio; also: potency is read from the fitted curve at half-maximal effect; % is scaled to controls: 0 for no effect and ±100 for the full control effect
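Read-out is the ratio of GFP to DsRed2 object intensity, acquired by 488 nm laser-scanning cytometry on HeLa lamin A-EGFP minigene reporter cells. Compound incubation 48 hrs at 37 °C in Opti-MEM with 2% FBS; DMSO 0.5% final.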
JMJD2E inh: qHTS Assay for Inhibitors of Human Jumonji Domain Containing 2E (JMJD2E) | AID 2147, 2009 | Potency, µM (series often up to 57.1 µM), without a hit: at the highest dose activity change, negative = inhibition, usual class: inhibitors | Lysine-specific demethylase 4E (Homo sapiens), B2RXH2 | hit rate 1.6% among 230,000 | JMJD2E catalytic domain, FDH-coupled NADH fluorescence (FDH is formaldehyde dehydrogenase);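 also: potency is read from the fitted curve at half-maximal effect; 0% = wells with enzyme and -100% = buffer wells without enzyme; nearly all actives have a fitted effect of over 50% in size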
Target sequence (B2RXH2 1-337 limits assumed): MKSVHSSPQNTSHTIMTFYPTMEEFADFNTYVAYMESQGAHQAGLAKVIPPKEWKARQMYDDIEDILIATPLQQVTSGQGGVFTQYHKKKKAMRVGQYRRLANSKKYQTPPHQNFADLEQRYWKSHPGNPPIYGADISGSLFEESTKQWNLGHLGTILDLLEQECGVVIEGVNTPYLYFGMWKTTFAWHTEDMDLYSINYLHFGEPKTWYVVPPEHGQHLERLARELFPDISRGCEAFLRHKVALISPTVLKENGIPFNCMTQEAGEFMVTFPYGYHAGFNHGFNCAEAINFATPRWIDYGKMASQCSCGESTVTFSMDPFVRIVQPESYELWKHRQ
* = called active by the depositor; ? = inconclusive; · = no result shown; ! = not active in a repeat; [ ] = another dose, or the depositor's remark. Unless noted, calls follow the shape of the dose curve; as a rule, active = well fitted curve in the direction sought with a large enough effect; inconclusive = small, poorly fitted or top-dose-only effect, or another doubt; inactive = no such curve, though single readings can be large; an effect the other way counts as inactive or inconclusive.

SMILES	CBFb-RUNX1 inh	Tau ThT inhib	Tau fibril FP	Tau fluor counter	Lamin A splicing	JMJD2E inh
Cc1ccc(CNC(=O)C(CC(C)C)N2Cc3ccccc3C2=O)cc1 (centres undefined)	·	-0.5%	0.8%	-5.6%	6.0%[46 µM]	·
c1ccc(Nc2c(-c3c[nH]c4ccccc34)nc3ccccn23)cc1	·	?	?	12.6µM*[quencher]	·	·
COc1ccc(-c2c(O)c3c(OC)c4c(cc3oc2=O)OC(C)(C)C=C4)cc1	·	?	12.3%	-17.8%	-7.2%	?
CSc1nnc(-c2ccccc2N=Cc2c(C)[nH]n(-c3ccc4ccccc4c3)c2=O)c(=O)[nH]1	-12.1%	22.4µM*	-3.1%	-13.7%	5.7%	8.0%
COc1cc2c(cc1OC)-c1cc3ccc4c(c3c[n+]1CC2)OCO4	-1.1%	15.8µM*	-8.8%	-17.4%	?	?
N#CC1=C2SCN(c3ccccc3)CN2C(=O)CC1c1ccccc1Cl (centres undefined)	-4.8%	31.6µM*	?	-28.0%	-13.3%	?
Cc1ccccc1NC(=S)NCCc1c[nH]c2ccccc12	-26.8%	-13.0%	6.1%	-21.5%	?	7.0%
CCc1ccccc1NC(=O)c1cc(S(=O)(=O)N2CCc3ccccc32)ccc1F	·	-15.1%	-7.7%	-29.8%	?	·
Cc1cccc(N2C(S)=C(C#N)C(=O)NC2c2cccs2)c1 (centres undefined)	-0.8%	31.6µM*	?	-28.6%	-7.0%	-14.7%
CCOC(=O)c1c(N)sc(C(N)=O)c1C	9.3%	-8.3%	-3.3%	1.2%	9.1%	4.6%
COc1ccc(N2CCN(c3n[nH]c(N)n3)CC2)cc1	-12.5%	-2.4%	3.7%	-4.1%	·	-3.8%
CCN(c1ccccc1)S(=O)(=O)c1ccc(Cl)c(NC(=O)COC(=O)c2cc(O)c3ccccc3c2O)c1	-27.2%	11.2µM*	?	8.91µM*[quencher]	·	8.91µM*
CC(=O)Nc1ccc(S(=O)(=O)Nc2nnc(CC(C)(C)C)s2)cc1	-25.2%	3.98µM*	18.1%	-33.0%	10.7%[46 µM]	-1.8%
CC(=O)Nc1sc(N/N=C\c2ccco2)nc1-c1cccs1	-1.8%	15.8µM*	?	?	-12.2%	-23.4%
CCN(CC)c1ccc(NC(=S)Nc2ccc(F)cc2)cc1	?	12.6µM*	?	?	·	8.91µM*
Cc1ccc(/C=C2\SC(=S)N(C3CCS(=O)(=O)C3)C2=O)o1 (centres undefined)	-6.8%	?	1.8%	-8.2%	-28.3%[46 µM]	-29.4%
CCOC(=O)c1cnc2ccccc2c1Nc1ccc(C(=O)O)cc1	6.8%	-2.0%	7.9%	-4.5%	9.5%[46 µM]	10.8%
COc1ccc(CNC(=O)Cc2c(C)c3cc4c(C)coc4c(C)c3oc2=O)cc1	·	3.7%	-6.7%	3.2%	·	·
CC(C)COCC(CN(Cc1ccccc1)c1ccccc1)N1CCCC1 (centres undefined)	-8.6%	?	-9.0%	-21.9%	?	14.1µM*!
COc1cc(NC(=O)C2CCN(C(=O)c3sc4nc[nH]c(=O)c4c3C)CC2)cc(OC)c1OC	·	4.8%	-1.2%	4.6%	?	·
N#C/C(=C\c1ccc(O)c(O)c1)C(=O)NCCCCc1ccccc1	?	15.8µM*	1.7%	14.1µM*[quencher]	·	4.47µM*
CN(C)c1ccc(/C=C/C=C2/SC(=S)N(c3ccccc3)C2=O)cc1	·	2.51µM*	-5.7%	0.708µM*[fluorescent]	-13.7%	9.4%
CC1CCCN(CCCNC(=O)Cn2ncc3c([nH]c4ccccc43)c2=O)C1 (centres undefined)	·	-10.3%	-8.1%	-12.5%	5.2%[46 µM]	·
CCOC(=O)c1c(C)[nH]c(N=Nc2cccc(OC)c2)c1C	·	5.01µM*	10.8%	?	-8.9%[9.22 µM]	-3.8%
COc1ccc(O)c(N)c1	?	4.47µM*	11.2µM*	12.6µM*[quencher]	14.3%[46 µM]	?
SMILES	CBFb-RUNX1 inh	Tau ThT inhib	Tau fibril FP	Tau fluor counter	Lamin A splicing	JMJD2E inh
NNC(=O)c1ccc(N2CCc3ccccc32)c([N+](=O)[O-])c1	?	14.1µM*	10.1%	?	-24.7%[46 µM]	3.0%
Nc1nc(-c2cccs2)c(NC(=O)c2ccccc2)s1	-14.0%	14.1µM*	?	?	3.4%	-4.7%
CCNc1ccc(Br)cc(C(=O)/C=C/c2c(Cl)cccc2Cl)c1=O	?	12.6µM*	?	?	?	?
O=C(O)c1ccc(-c2nc(-c3ccccc3)c(-c3cccs3)[nH]2)cc1	-4.7%	·	?	-30.4%	·	?
Cc1cc(C)n(CCC(=O)N/N=C/c2ccc(O)cc2O)n1	-21.0%	6.9%	8.3%	1.3%	?	14.1µM*
COc1ccc2nc(-c3cccc(N)c3)[nH]c2c1	-1.6%	8.9%	-2.1%	2.5%	-10.2%	3.3%
CC1CCN(c2ccc(C(=O)Nc3ccc4c(c3)OCO4)cc2[N+](=O)[O-])CC1	-20.9%	3.98µM*	11.0%	?	?	0.2%
Nc1ccc(N2CCOCC2)c2nonc12	13.1%	14.1µM*	?	?	-11.2%[46 µM]	23.8%
Cc1cc(C)c(NC(=O)Cn2c(=O)n(Cc3ccco3)c(=O)c3ccc(C(=O)NC4CCCC4)cc32)c(C)c1	·	4.9%	-11.1%	-0.3%	·	·
CCOc1ccccc1CNC(=O)CCc1c(C)nn(-c2ccc(N3CCCC3)nn2)c1C	·	-6.6%	-15.7%	-12.7%	?	·
CCN(CC)S(=O)(=O)c1cccc(NC(=O)/C=C/c2ccc([N+](=O)[O-])cc2)c1	1.8%	?	9.6%	-25.1%	?	-4.7%
COc1ccc2c(c1)-c1nc(N)sc1CC2	-9.3%	31.6µM*	?	?	4.7%[46 µM]	?
CN1c2ccccc2C(C)(C)C12CC(CCl)=NO2 (centres undefined)	-1.4%	?	-1.9%	-15.6%	-4.7%	-0.1%
CCCCn1c(=O)nc2n(-c3ccc(Br)cc3)c3ccccc3cc-2c1=O	·	-11.3%	-1.0%	-6.3%	-3.6%[46 µM]	·
COC(=O)c1cc(OC)c(OC)cc1NCC(=O)Nc1cccc(C(F)(F)F)c1	12.0%	?	?	17.8µM*[quencher]	?	?
Cc1cccc(S(=O)Cc2ccc(C(=O)NC3CCCCCC3)o2)c1 (centres undefined)	·	-0.6%	2.3%	-2.6%	·	·
